Test results: PMC12529666, “Dysregulation of AGO2-miRNA dynamics underlies the AGO2-associated Lessel–Kreienkamp syndrome”
Numbering of substitutions follows the chain as printed.

B1: ACGTTCTA (ssRNA)
RNA 1: GAGUUCUACAGUCCGACGAUCCCAACACGUUCUACACCUGGAAUUCUCGGGUGCCAA
RNA 2: UGGAGUGUGACAAUGGUGUUUG
DNA 1: GATCGTCGGACTGTAGAACTC
DNA 2: TTGGCACCCGAGAATTCCA
modifications: constant regions annealed to DNA blockers; guide miR-122 5' phosphate
B2: ACGTCTCG (ssRNA)
RNA 1: B1 RNA 1 with U31C, C32U, U33C, A34G
RNA 2: UGGAGUGUGACAAUGGUGUUUG
DNA 1: GATCGTCGGACTGTAGAACTC
DNA 2: TTGGCACCCGAGAATTCCA
modifications: constant regions annealed to DNA blockers; guide miR-122 5' phosphate
B3: ATGCTCTA (ssRNA)
RNA 1: B1 RNA 1 with C28U, U30C
RNA 2: UGGAGUGUGACAAUGGUGUUUG
DNA 1: GATCGTCGGACTGTAGAACTC
DNA 2: TTGGCACCCGAGAATTCCA
modifications: constant regions annealed to DNA blockers; guide miR-122 5' phosphate
B4: GCGTTTCG (ssRNA)
RNA 1: B1 RNA 1 with A27G, C32U, U33C, A34G
RNA 2: UGGAGUGUGACAAUGGUGUUUG
DNA 1: GATCGTCGGACTGTAGAACTC
DNA 2: TTGGCACCCGAGAATTCCA
modifications: constant regions annealed to DNA blockers; guide miR-122 5' phosphate
B5: GCGCCTCG (ssRNA)
RNA 1: B1 RNA 1 with A27G, U30C, U31C, C32U, U33C, A34G
RNA 2: UGGAGUGUGACAAUGGUGUUUG
DNA 1: GATCGTCGGACTGTAGAACTC
DNA 2: TTGGCACCCGAGAATTCCA
modifications: constant regions annealed to DNA blockers; guide miR-122 5' phosphate
B6: GCGTTTTA (ssRNA)
RNA 1: B1 RNA 1 with A27G, C32U
RNA 2: UGGAGUGUGACAAUGGUGUUUG
DNA 1: GATCGTCGGACTGTAGAACTC
DNA 2: TTGGCACCCGAGAATTCCA
modifications: constant regions annealed to DNA blockers; guide miR-122 5' phosphate
B7: GTATTCTG (ssRNA)
RNA 1: B1 RNA 1 with A27G, C28U, G29A, A34G
RNA 2: UGGAGUGUGACAAUGGUGUUUG
DNA 1: GATCGTCGGACTGTAGAACTC
DNA 2: TTGGCACCCGAGAATTCCA
modifications: constant regions annealed to DNA blockers; guide miR-122 5' phosphate
B8: GCGCTCTG (ssRNA)
RNA 1: B1 RNA 1 with A27G, U30C, A34G
RNA 2: UGGAGUGUGACAAUGGUGUUUG
DNA 1: GATCGTCGGACTGTAGAACTC
DNA 2: TTGGCACCCGAGAATTCCA
modifications: constant regions annealed to DNA blockers; guide miR-122 5' phosphate
B9: GCATCCTA (ssRNA)
RNA 1: B1 RNA 1 with A27G, G29A, U31C
RNA 2: UGGAGUGUGACAAUGGUGUUUG
DNA 1: GATCGTCGGACTGTAGAACTC
DNA 2: TTGGCACCCGAGAATTCCA
modifications: constant regions annealed to DNA blockers; guide miR-122 5' phosphate
B10: GCACCTCG (ssRNA)
RNA 1: B1 RNA 1 with A27G, G29A, U30C, U31C, C32U, U33C, A34G
RNA 2: UGGAGUGUGACAAUGGUGUUUG
DNA 1: GATCGTCGGACTGTAGAACTC
DNA 2: TTGGCACCCGAGAATTCCA
modifications: constant regions annealed to DNA blockers; guide miR-122 5' phosphate
B11: ATGCCTTA (ssRNA)
RNA 1: B1 RNA 1 with C28U, U30C, U31C, C32U
RNA 2: UGGAGUGUGACAAUGGUGUUUG
DNA 1: GATCGTCGGACTGTAGAACTC
DNA 2: TTGGCACCCGAGAATTCCA
modifications: constant regions annealed to DNA blockers; guide miR-122 5' phosphate
B12: GTACTTTG (ssRNA)
RNA 1: B1 RNA 1 with A27G, C28U, G29A, U30C, C32U, A34G
RNA 2: UGGAGUGUGACAAUGGUGUUUG
DNA 1: GATCGTCGGACTGTAGAACTC
DNA 2: TTGGCACCCGAGAATTCCA
modifications: constant regions annealed to DNA blockers; guide miR-122 5' phosphate
B13: GTGCCTTG (ssRNA)
RNA 1: B1 RNA 1 with A27G, C28U, U30C, U31C, C32U, A34G
RNA 2: UGGAGUGUGACAAUGGUGUUUG
DNA 1: GATCGTCGGACTGTAGAACTC
DNA 2: TTGGCACCCGAGAATTCCA
modifications: constant regions annealed to DNA blockers; guide miR-122 5' phosphate
B14: GCGCCTTG (ssRNA)
RNA 1: B1 RNA 1 with A27G, U30C, U31C, C32U, A34G
RNA 2: UGGAGUGUGACAAUGGUGUUUG
DNA 1: GATCGTCGGACTGTAGAACTC
DNA 2: TTGGCACCCGAGAATTCCA
modifications: constant regions annealed to DNA blockers; guide miR-122 5' phosphate
B15: GCGTCCTG (ssRNA)
RNA 1: B1 RNA 1 with A27G, U31C, A34G
RNA 2: UGGAGUGUGACAAUGGUGUUUG
DNA 1: GATCGTCGGACTGTAGAACTC
DNA 2: TTGGCACCCGAGAATTCCA
modifications: constant regions annealed to DNA blockers; guide miR-122 5' phosphate
B16: ATATCTTG (ssRNA)
RNA 1: B1 RNA 1 with C28U, G29A, U31C, C32U, A34G
RNA 2: UGGAGUGUGACAAUGGUGUUUG
DNA 1: GATCGTCGGACTGTAGAACTC
DNA 2: TTGGCACCCGAGAATTCCA
modifications: constant regions annealed to DNA blockers; guide miR-122 5' phosphate
B17: GTGCCTCG (ssRNA)
RNA 1: B1 RNA 1 with A27G, C28U, U30C, U31C, C32U, U33C, A34G
RNA 2: UGGAGUGUGACAAUGGUGUUUG
DNA 1: GATCGTCGGACTGTAGAACTC
DNA 2: TTGGCACCCGAGAATTCCA
modifications: constant regions annealed to DNA blockers; guide miR-122 5' phosphate
B18: GTGCCCCG (ssRNA)
RNA 1: B1 RNA 1 with A27G, C28U, U30C, U31C, U33C, A34G
RNA 2: UGGAGUGUGACAAUGGUGUUUG
DNA 1: GATCGTCGGACTGTAGAACTC
DNA 2: TTGGCACCCGAGAATTCCA
modifications: constant regions annealed to DNA blockers; guide miR-122 5' phosphate
B19: GCATCCCA (ssRNA)
RNA 1: B1 RNA 1 with A27G, G29A, U31C, U33C
RNA 2: UGGAGUGUGACAAUGGUGUUUG
DNA 1: GATCGTCGGACTGTAGAACTC
DNA 2: TTGGCACCCGAGAATTCCA
modifications: constant regions annealed to DNA blockers; guide miR-122 5' phosphate
B20: GTGCTTTA (ssRNA)
RNA 1: B1 RNA 1 with A27G, C28U, U30C, C32U
RNA 2: UGGAGUGUGACAAUGGUGUUUG
DNA 1: GATCGTCGGACTGTAGAACTC
DNA 2: TTGGCACCCGAGAATTCCA
modifications: constant regions annealed to DNA blockers; guide miR-122 5' phosphate
B21: GCGTCCCG (ssRNA)
RNA 1: B1 RNA 1 with A27G, U31C, U33C, A34G
RNA 2: UGGAGUGUGACAAUGGUGUUUG
DNA 1: GATCGTCGGACTGTAGAACTC
DNA 2: TTGGCACCCGAGAATTCCA
modifications: constant regions annealed to DNA blockers; guide miR-122 5' phosphate
B22: GCACCCTA (ssRNA)
RNA 1: B1 RNA 1 with A27G, G29A, U30C, U31C
RNA 2: UGGAGUGUGACAAUGGUGUUUG
DNA 1: GATCGTCGGACTGTAGAACTC
DNA 2: TTGGCACCCGAGAATTCCA
modifications: constant regions annealed to DNA blockers; guide miR-122 5' phosphate

Experiments:
Experiment in all cases: RNA Bind-n-Seq (nitrocellulose filter binding and sequencing); miR-122 guide loaded in AGO2; 60 min incubation; 30 mM Tris pH 8.0, 100 mM potassium acetate, 2 mM magnesium acetate, 0.5 mM TCEP, 0.005% NP-40, 0.01 mg/ml yeast tRNA; 3 nM AGO2-miR-122, 100 nM RNA library; 60; high values mean tight binding
Conditions in all cases: protein: recombinant; tags: His6 (N-terminal, pFastBac HTA)
AGO2 L192P = AGO2 L192P (Homo sapiens, UniProt Q9UKV8 1-859, L192P;S387D;S824A;S828D;S831D;S834A)
Outline: (§1)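 Fold enrichment is each target's read fraction divided by its read fraction in the input library. Sf9 insect cells expressed His-tagged AGO2 from baculovirus; the protein was loaded with a synthetic guide RNA and purified by Ni-NTA and a biotinylated capture oligo. The bound RNA was extracted, reverse-transcribed, barcode-amplified and sequenced on Illumina.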

AGO2 A367P = AGO2 A367P (Homo sapiens, UniProt Q9UKV8 1-859, A367P;S387D;S824A;S828D;S831D;S834A)
Outline: as §1

AGO2 T357M = AGO2 T357M (Homo sapiens, UniProt Q9UKV8 1-859, T357M;S387D;S824A;S828D;S831D;S834A)
Outline: as §1

AGO2 F182del = AGO2 F182del (Homo sapiens, UniProt Q9UKV8 1-859, S387D;S824A;S828D;S831D;S834A;del182-182)
Outline: as §1

Sequence of AGO2 T357M (Q9UKV8 whole entry T357M/S387D/S824A/S828D/S831D/S834A): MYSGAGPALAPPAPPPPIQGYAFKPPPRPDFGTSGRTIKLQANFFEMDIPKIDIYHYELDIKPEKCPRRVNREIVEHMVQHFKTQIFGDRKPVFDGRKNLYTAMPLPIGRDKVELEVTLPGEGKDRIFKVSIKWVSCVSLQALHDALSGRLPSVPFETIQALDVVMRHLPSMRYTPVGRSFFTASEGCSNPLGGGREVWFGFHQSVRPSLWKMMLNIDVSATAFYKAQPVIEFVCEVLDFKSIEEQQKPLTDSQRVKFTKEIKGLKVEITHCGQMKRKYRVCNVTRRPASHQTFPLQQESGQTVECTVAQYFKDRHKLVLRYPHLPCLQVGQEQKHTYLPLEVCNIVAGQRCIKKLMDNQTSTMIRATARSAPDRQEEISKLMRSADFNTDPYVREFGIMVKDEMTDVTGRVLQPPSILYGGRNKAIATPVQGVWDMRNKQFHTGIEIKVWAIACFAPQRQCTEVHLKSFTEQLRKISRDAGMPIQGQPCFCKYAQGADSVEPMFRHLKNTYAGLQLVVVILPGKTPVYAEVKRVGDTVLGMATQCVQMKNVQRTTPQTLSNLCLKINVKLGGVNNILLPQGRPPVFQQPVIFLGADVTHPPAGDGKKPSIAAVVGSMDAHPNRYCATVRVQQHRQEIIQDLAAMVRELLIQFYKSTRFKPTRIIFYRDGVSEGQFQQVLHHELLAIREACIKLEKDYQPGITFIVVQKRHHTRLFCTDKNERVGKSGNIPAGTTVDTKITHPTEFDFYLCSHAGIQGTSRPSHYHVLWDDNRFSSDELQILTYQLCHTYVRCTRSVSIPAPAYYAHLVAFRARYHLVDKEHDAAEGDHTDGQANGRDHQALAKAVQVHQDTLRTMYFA
Sequence of AGO2 L192P (Q9UKV8 whole entry L192P/S387D/S824A/S828D/S831D/S834A): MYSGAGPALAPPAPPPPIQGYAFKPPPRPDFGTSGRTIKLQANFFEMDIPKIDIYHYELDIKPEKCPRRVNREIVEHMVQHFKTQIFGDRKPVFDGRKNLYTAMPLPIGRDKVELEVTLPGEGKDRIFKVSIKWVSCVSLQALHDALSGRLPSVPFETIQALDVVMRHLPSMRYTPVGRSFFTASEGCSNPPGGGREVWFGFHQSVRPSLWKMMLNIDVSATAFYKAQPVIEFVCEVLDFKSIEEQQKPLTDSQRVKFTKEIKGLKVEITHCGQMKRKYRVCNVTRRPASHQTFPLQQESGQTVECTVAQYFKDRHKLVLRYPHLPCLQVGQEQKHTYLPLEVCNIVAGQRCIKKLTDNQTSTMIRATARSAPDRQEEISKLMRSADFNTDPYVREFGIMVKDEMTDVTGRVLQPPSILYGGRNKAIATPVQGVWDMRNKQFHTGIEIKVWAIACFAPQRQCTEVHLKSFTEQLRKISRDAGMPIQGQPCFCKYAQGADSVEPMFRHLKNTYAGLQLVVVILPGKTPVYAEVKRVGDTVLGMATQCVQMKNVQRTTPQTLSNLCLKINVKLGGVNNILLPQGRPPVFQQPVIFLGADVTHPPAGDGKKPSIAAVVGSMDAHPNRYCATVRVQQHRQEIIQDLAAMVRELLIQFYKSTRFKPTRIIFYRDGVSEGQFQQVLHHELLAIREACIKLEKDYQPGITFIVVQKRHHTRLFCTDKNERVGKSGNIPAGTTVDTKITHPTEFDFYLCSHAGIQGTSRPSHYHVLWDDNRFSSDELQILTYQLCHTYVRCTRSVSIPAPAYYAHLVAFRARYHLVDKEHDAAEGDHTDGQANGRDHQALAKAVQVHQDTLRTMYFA
Sequence of AGO2 F182del (Q9UKV8 other isoform, or with tags, fused parts or gaps S387D;S824A;S828D;S831D;S834A;del182-182): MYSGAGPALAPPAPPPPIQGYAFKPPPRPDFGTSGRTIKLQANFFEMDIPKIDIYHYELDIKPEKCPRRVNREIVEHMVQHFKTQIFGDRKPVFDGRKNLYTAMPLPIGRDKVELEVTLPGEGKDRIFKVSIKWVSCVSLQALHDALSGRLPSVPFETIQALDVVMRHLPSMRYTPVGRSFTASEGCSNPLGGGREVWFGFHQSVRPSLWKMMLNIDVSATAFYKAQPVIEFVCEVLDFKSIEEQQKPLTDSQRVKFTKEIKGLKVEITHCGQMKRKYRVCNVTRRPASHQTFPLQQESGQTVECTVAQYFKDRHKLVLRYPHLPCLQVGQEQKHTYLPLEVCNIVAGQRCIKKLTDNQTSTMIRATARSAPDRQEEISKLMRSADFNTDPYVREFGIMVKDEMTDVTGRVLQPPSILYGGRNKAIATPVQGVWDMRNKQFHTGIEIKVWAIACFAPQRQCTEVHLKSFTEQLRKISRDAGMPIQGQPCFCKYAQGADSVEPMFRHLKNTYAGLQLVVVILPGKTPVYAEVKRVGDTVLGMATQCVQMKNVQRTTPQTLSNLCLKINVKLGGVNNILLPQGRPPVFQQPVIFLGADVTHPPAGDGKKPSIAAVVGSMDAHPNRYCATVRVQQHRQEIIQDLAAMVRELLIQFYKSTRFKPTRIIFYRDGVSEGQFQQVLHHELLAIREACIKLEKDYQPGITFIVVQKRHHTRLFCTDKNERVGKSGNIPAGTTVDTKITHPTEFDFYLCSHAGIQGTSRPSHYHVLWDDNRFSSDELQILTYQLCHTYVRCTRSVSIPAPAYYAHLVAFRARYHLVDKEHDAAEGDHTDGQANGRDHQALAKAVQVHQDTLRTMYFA
Sequence of AGO2 A367P (Q9UKV8 whole entry A367P/S387D/S824A/S828D/S831D/S834A): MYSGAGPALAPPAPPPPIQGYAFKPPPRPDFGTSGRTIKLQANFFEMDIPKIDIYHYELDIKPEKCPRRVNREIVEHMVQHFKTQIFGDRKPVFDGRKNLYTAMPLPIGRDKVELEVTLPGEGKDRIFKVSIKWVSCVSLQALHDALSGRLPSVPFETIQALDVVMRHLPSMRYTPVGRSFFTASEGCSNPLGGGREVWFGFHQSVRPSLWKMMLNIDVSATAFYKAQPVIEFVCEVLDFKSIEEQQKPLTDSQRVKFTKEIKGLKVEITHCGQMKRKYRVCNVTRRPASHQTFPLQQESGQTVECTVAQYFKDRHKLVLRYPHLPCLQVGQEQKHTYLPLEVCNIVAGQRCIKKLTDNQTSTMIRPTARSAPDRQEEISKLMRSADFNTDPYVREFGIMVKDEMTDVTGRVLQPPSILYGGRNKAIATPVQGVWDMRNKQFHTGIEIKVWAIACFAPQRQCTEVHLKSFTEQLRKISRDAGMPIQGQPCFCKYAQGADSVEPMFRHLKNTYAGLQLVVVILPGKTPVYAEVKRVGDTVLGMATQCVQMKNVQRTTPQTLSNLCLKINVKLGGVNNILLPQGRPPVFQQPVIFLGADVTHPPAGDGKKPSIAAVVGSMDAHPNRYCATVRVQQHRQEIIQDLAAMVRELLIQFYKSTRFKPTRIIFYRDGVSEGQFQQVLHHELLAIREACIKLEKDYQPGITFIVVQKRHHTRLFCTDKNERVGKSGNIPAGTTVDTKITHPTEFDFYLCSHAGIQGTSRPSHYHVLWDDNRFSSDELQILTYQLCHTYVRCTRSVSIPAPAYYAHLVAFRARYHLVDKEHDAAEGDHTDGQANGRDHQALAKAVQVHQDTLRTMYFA

Row | Binder | binding signal (AGO2 L192P) | binding signal (AGO2 A367P) | binding signal (AGO2 T357M) | binding signal (AGO2 F182del)
1 | B1 | 0.434 fold enrichment over input | 0.184 fold enrichment over input | 0.53 fold enrichment over input | 0.195 fold enrichment over input
2 | B2 | 0.32 fold enrichment over input | 0.146 fold enrichment over input | 0.421 fold enrichment over input | 
3 | B3 | 0.443 fold enrichment over input | 0.171 fold enrichment over input | 0.526 fold enrichment over input | 
4 | B4 | 0.361 fold enrichment over input | 0.139 fold enrichment over input | 0.534 fold enrichment over input | 
5 | B5 | 0.37 fold enrichment over input | 0.145 fold enrichment over input | 0.55 fold enrichment over input | 
6 | B6 | 0.484 fold enrichment over input | 0.173 fold enrichment over input | 0.582 fold enrichment over input | 
7 | B7 | 0.39 fold enrichment over input | 0.139 fold enrichment over input | 0.506 fold enrichment over input | 
8 | B8 | 0.371 fold enrichment over input | 0.163 fold enrichment over input | 0.565 fold enrichment over input | 
9 | B9 | 0.47 fold enrichment over input | 0.168 fold enrichment over input | 0.563 fold enrichment over input | 
10 | B10 | 0.381 fold enrichment over input | 0.15 fold enrichment over input | 0.508 fold enrichment over input | 
11 | B11 | 0.434 fold enrichment over input | 0.179 fold enrichment over input | 0.617 fold enrichment over input | 
12 | B12 | 0.365 fold enrichment over input | 0.121 fold enrichment over input | 0.46 fold enrichment over input | 
13 | B13 | 0.422 fold enrichment over input | 0.159 fold enrichment over input | 0.548 fold enrichment over input | 
14 | B14 | 0.365 fold enrichment over input | 0.15 fold enrichment over input | 0.532 fold enrichment over input | 
15 | B15 | 0.38 fold enrichment over input | 0.156 fold enrichment over input | 0.56 fold enrichment over input | 
16 | B16 | 0.409 fold enrichment over input | 0.138 fold enrichment over input | 0.513 fold enrichment over input | 
17 | B17 | 0.431 fold enrichment over input | 0.162 fold enrichment over input | 0.57 fold enrichment over input | 
18 | B18 | 0.406 fold enrichment over input | 0.159 fold enrichment over input | 0.568 fold enrichment over input | 
19 | B19 | 0.48 fold enrichment over input | 0.201 fold enrichment over input | 0.628 fold enrichment over input | 0.282 fold enrichment over input
20 | B20 | 0.489 fold enrichment over input | 0.185 fold enrichment over input | 0.644 fold enrichment over input | 
21 | B21 | 0.366 fold enrichment over input | 0.15 fold enrichment over input | 0.539 fold enrichment over input | 
22 | B22 | 0.515 fold enrichment over input | 0.214 fold enrichment over input | 0.601 fold enrichment over input | 0.327 fold enrichment over input
